Measured values from paper PMC5540273 (PLoS ONE, 2017).

What follows are compounds tested on RIPK4. Conditions: concentration: 1 μM, replicates: in singlicate; n = 1.
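Note: KINOMEscan kinase panel screen.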

Structure (SMILES) | %Inh
Cc1ccc(Nc2ccnc(Nc3ccc(C)c(F)c3)n2)cc1O.Cl [GW582868] | 13%
O=C(Nc1c(F)cccc1F)c1cc(C(=O)c2ccccc2F)c[nH]1 [GSK1326180] | 0%
COc1cccc(CC(=O)N2CCc3cc(-c4cn(C)c5ncnc(N)c45)ccc32)c1 [GSK2608899] | 0%
Cl.N#CCc1ccc(Nc2nccc(Nc3ccc(Oc4ccccc4)cc3)n2)cc1 [GW639905] | 0%
Nc1ncc(-c2ccc3nccc(-c4ccncc4)c3c2)cc1S(=O)(=O)N1CCCCC1 [GSK1693850] | 5%
COc1cc(Nc2nccc(N3CCC(NS(=O)(=O)c4ccc(NC(C)=O)cc4)CC3)n2)cc(OC)c1OC [GSK1379825] | 48%
COc1cccc2c(-c3ccncc3)c(-c3ccc(F)cc3)nn12 [GW468513] | 8%
CCn1cnc2c(NCc3ccccc3)ncnc21 [SKF-96418] | 13%
COc1cccc(-c2nc(-c3ccccc3)[nH]c2-c2ccncc2)c1 [SB-610250] | 11%
COc1cc(Nc2ccnc3cc(-c4ccncc4)ccc23)cc(OC)c1OC.Cl [GW494610] | 0%
O=C(O)C(F)(F)F.O=c1[nH]ccc2nc(N[C@@H]3CCNC3)nc(Nc3ccc4c(c3)S(=O)(=O)CC4)c12 [GSK2181306] | 96%
CN(C)c1ncnc2nc[nH]c12 [SKF-31736] | 26%
O=C(Nc1n[nH]c2nc(-c3ccccc3O)ccc12)C1CC1 [SB-711880] | 40%
CCNc1nccc(-c2c(-c3ccc(F)cc3)ncn2C2CCN(C)CC2)n1 | 0%
O=C(O)C(F)(F)F.O=c1[nH]ccc2nc(N[C@@H]3CCNC3)nc(Nc3cc(Cl)cc(Cl)c3)c12 [GSK2188764] | 44%
COC(=O)Nc1nc2cc(Oc3ccc(NC(=O)Nc4cccc(SC)c4)cc3)ccc2[nH]1.Cl [GW697999] | 2%
Cc1cccc(Nc2nc(N[C@H]3CCCC[C@H]3N)ncc2C(N)=O)c1.Cl [GSK986310] | 68%
COc1cc(Nc2nccc(N3CCC(NC(=O)Nc4ccc5c(c4)OCO5)C3)n2)cc(OC)c1OC (centres unmarked) [GSK1379766] | 62%
CC(C)(C)c1ccc(C(=O)Nc2cn3cc(-n4ccnc4)ccc3n2)cc1 | 0%

Structure (SMILES) | %Inh
CC(C)NCC(Cc1ccccc1)NC(=O)c1cc(Br)c(-c2ccnc3[nH]ccc23)s1.Cl.Cl (centres unmarked) [GSK1383281] | 15%
CSc1ccc(NC2=C(c3ccc(Cl)cc3)C(=O)NC2=O)cc1 [SB-317658] | 16%
O=C(Nc1n[nH]c2cc(-c3cccs3)ccc12)C1CC1 [SB-731284] | 10%
O=C(Nc1n[nH]c2nc(-c3cccc(O)c3)ccc12)C1CC1 [SB-711805] | 37%
Cc1cc(-c2ccnc(Nc3cccc(C#N)c3)n2)cc(C)c1O [GSK1440913] | 37%
Cc1ccc(-c2ccc3occ(-c4ccc(S(C)=O)cc4)c3c2)nn1 (centres unmarked) | 0%
CN(C)CCNS(=O)(=O)c1ccc(-c2ccnc3[nH]ccc23)cc1 [GSK977620] | 3%
COC(=O)Nc1nc2ccc(Oc3ccc(CC(=O)Nc4cc(C(F)(F)F)ccc4F)cc3)cc2[nH]1 [GW680903] | 8%
Cl.Cl.NCC(NC(=O)c1cc(-c2cccnc2)c(-c2ccnc3[nH]ccc23)s1)c1ccccc1 (centres unmarked) [GSK1323434] | 16%
CCn1c(-c2nonc2N)nc2c(-c3ccccc3)ncc(OCCCN)c21.O=C(O)C(F)(F)F.O=C(O)C(F)(F)F [GSK260205] | 10%
Cc1ccc(NC(=O)c2cccc(N3CCCCC3)c2)cc1-c1ccc(C(=O)NCC2CC2)cc1 [GSK1917008] | 29%
CN(c1ccc(NC(=O)N2CCN(CCCN3CCOCC3)CC2)cc1)c1ccnc(Nc2ccc(CS(C)(=O)=O)cc2)n1.Cl [GW830899] | 100%
c1ccc(Oc2ccc(Nc3ccnc4cc(-c5ccc(CN6CCCCC6)o5)ccc34)cc2)nc1 [GW567143] | 0%
Cc1ccc(NC(=O)c2ccc(Cl)c(Cl)c2)cc1-c1ccc(C(=O)Nc2ccncc2)cc1 [GSK1398460] | 6%
Cc1ccccc1CC(=O)N1CCc2cc(-c3cn(C)c4ncnc(N)c34)ccc21 [GSK2603346] | 0%
CNc1nccc(-c2ccc3c(N)n[nH]c3c2)n1 [GSK2206003] | 41%
Nc1ncc(-c2cn[nH]c2)c2scc(-c3ccc4c(c3)CCN4C(=O)Cc3ccccc3)c12 [GSK2593067] | 0%
COC(=O)Nc1nc2ccc(Oc3ccc(NC(=O)Nc4cc(C(F)(F)F)ccc4F)cc3)cc2[nH]1.Cl [GW654607] | 18%

What follows are compounds tested on RIPK5. Conditions: concentration: 1 μM, replicates: in singlicate; n = 1.

Structure (SMILES) | %Inh
Cc1ccc(Nc2ccnc(Nc3ccc(C)c(F)c3)n2)cc1O.Cl [GW582868] | 0%
O=C(Nc1c(F)cccc1F)c1cc(C(=O)c2ccccc2F)c[nH]1 [GSK1326180] | 0%
COc1cccc(CC(=O)N2CCc3cc(-c4cn(C)c5ncnc(N)c45)ccc32)c1 [GSK2608899] | 58%
Cl.N#CCc1ccc(Nc2nccc(Nc3ccc(Oc4ccccc4)cc3)n2)cc1 [GW639905] | 17%
Nc1ncc(-c2ccc3nccc(-c4ccncc4)c3c2)cc1S(=O)(=O)N1CCCCC1 [GSK1693850] | 25%
COc1cc(Nc2nccc(N3CCC(NS(=O)(=O)c4ccc(NC(C)=O)cc4)CC3)n2)cc(OC)c1OC [GSK1379825] | 0%
COc1cccc2c(-c3ccncc3)c(-c3ccc(F)cc3)nn12 [GW468513] | 0%
CCn1cnc2c(NCc3ccccc3)ncnc21 [SKF-96418] | 28%
COc1cccc(-c2nc(-c3ccccc3)[nH]c2-c2ccncc2)c1 [SB-610250] | 0%
COc1cc(Nc2ccnc3cc(-c4ccncc4)ccc23)cc(OC)c1OC.Cl [GW494610] | 0%
O=C(O)C(F)(F)F.O=c1[nH]ccc2nc(N[C@@H]3CCNC3)nc(Nc3ccc4c(c3)S(=O)(=O)CC4)c12 [GSK2181306] | 94.4%
CN(C)c1ncnc2nc[nH]c12 [SKF-31736] | 10%
O=C(Nc1n[nH]c2nc(-c3ccccc3O)ccc12)C1CC1 [SB-711880] | 0%
CCNc1nccc(-c2c(-c3ccc(F)cc3)ncn2C2CCN(C)CC2)n1 | 0%
O=C(O)C(F)(F)F.O=c1[nH]ccc2nc(N[C@@H]3CCNC3)nc(Nc3cc(Cl)cc(Cl)c3)c12 [GSK2188764] | 10%
COC(=O)Nc1nc2cc(Oc3ccc(NC(=O)Nc4cccc(SC)c4)cc3)ccc2[nH]1.Cl [GW697999] | 0%
Cc1cccc(Nc2nc(N[C@H]3CCCC[C@H]3N)ncc2C(N)=O)c1.Cl [GSK986310] | 17%
COc1cc(Nc2nccc(N3CCC(NC(=O)Nc4ccc5c(c4)OCO5)C3)n2)cc(OC)c1OC (centres unmarked) [GSK1379766] | 0%
CC(C)(C)c1ccc(C(=O)Nc2cn3cc(-n4ccnc4)ccc3n2)cc1 | 34%

Structure (SMILES) | %Inh
CC(C)NCC(Cc1ccccc1)NC(=O)c1cc(Br)c(-c2ccnc3[nH]ccc23)s1.Cl.Cl (centres unmarked) [GSK1383281] | 9%
CSc1ccc(NC2=C(c3ccc(Cl)cc3)C(=O)NC2=O)cc1 [SB-317658] | 7%
O=C(Nc1n[nH]c2cc(-c3cccs3)ccc12)C1CC1 [SB-731284] | 48%
O=C(Nc1n[nH]c2nc(-c3cccc(O)c3)ccc12)C1CC1 [SB-711805] | 7%
Cc1cc(-c2ccnc(Nc3cccc(C#N)c3)n2)cc(C)c1O [GSK1440913] | 8%
Cc1ccc(-c2ccc3occ(-c4ccc(S(C)=O)cc4)c3c2)nn1 (centres unmarked) | 0%
CN(C)CCNS(=O)(=O)c1ccc(-c2ccnc3[nH]ccc23)cc1 [GSK977620] | 0%
COC(=O)Nc1nc2ccc(Oc3ccc(CC(=O)Nc4cc(C(F)(F)F)ccc4F)cc3)cc2[nH]1 [GW680903] | 0%
Cl.Cl.NCC(NC(=O)c1cc(-c2cccnc2)c(-c2ccnc3[nH]ccc23)s1)c1ccccc1 (centres unmarked) [GSK1323434] | 0%
CCn1c(-c2nonc2N)nc2c(-c3ccccc3)ncc(OCCCN)c21.O=C(O)C(F)(F)F.O=C(O)C(F)(F)F [GSK260205] | 0%
Cc1ccc(NC(=O)c2cccc(N3CCCCC3)c2)cc1-c1ccc(C(=O)NCC2CC2)cc1 [GSK1917008] | 0%
CN(c1ccc(NC(=O)N2CCN(CCCN3CCOCC3)CC2)cc1)c1ccnc(Nc2ccc(CS(C)(=O)=O)cc2)n1.Cl [GW830899] | 0%
c1ccc(Oc2ccc(Nc3ccnc4cc(-c5ccc(CN6CCCCC6)o5)ccc34)cc2)nc1 [GW567143] | 0%
Cc1ccc(NC(=O)c2ccc(Cl)c(Cl)c2)cc1-c1ccc(C(=O)Nc2ccncc2)cc1 [GSK1398460] | 4%
Cc1ccccc1CC(=O)N1CCc2cc(-c3cn(C)c4ncnc(N)c34)ccc21 [GSK2603346] | 69%
CNc1nccc(-c2ccc3c(N)n[nH]c3c2)n1 [GSK2206003] | 0%
Nc1ncc(-c2cn[nH]c2)c2scc(-c3ccc4c(c3)CCN4C(=O)Cc3ccccc3)c12 [GSK2593067] | 10%
COC(=O)Nc1nc2ccc(Oc3ccc(NC(=O)Nc4cc(C(F)(F)F)ccc4F)cc3)cc2[nH]1.Cl [GW654607] | 0%
